From the supplement of paper PMC11732987, “Enantioselective OTUD7B fragment discovery through chemoproteomics screening and high-throughput optimisation” (Communications Chemistry, 2025)

What was measured:
Experiment in all cases: log2 ratio of Biotin-Ahx-Ub-VS probe labelling (fragment/DMSO); higher = less target engagement (more negative = stronger competition), active = hit call of the paper (q ≤ 0.05, log2 ratio ≤ -1)
Conditions in all cases: compound concentration: 200 uM; treatment time: 3 h
USP34 = USP34 (UniProt Q70CQ2)
Procedure, shortened: (§1)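 HEK293T lysate, 495 µg per sample in Tris/CHAPS/IGEPAL buffer with protease inhibitors, was treated in triplicate with fragment at 200 µM or vehicle for 3 h and then with Biotin-Ahx-Ub-VS at 0.5 µM final for 1 h. Labelled DUBs were NeutrAvidin-enriched, digested with LysC and trypsin, and run by diaPASEF LC-MS/MS. Spectronaut label-free quantities were global-median-normalised, and values are average log2 fragment/vehicle ratios by unpaired t-test on proteins with ≥2 unique peptides.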

USP36 = biological target: T1, USP36 (UniProt Q9P275)
T1 sequence (whole entry): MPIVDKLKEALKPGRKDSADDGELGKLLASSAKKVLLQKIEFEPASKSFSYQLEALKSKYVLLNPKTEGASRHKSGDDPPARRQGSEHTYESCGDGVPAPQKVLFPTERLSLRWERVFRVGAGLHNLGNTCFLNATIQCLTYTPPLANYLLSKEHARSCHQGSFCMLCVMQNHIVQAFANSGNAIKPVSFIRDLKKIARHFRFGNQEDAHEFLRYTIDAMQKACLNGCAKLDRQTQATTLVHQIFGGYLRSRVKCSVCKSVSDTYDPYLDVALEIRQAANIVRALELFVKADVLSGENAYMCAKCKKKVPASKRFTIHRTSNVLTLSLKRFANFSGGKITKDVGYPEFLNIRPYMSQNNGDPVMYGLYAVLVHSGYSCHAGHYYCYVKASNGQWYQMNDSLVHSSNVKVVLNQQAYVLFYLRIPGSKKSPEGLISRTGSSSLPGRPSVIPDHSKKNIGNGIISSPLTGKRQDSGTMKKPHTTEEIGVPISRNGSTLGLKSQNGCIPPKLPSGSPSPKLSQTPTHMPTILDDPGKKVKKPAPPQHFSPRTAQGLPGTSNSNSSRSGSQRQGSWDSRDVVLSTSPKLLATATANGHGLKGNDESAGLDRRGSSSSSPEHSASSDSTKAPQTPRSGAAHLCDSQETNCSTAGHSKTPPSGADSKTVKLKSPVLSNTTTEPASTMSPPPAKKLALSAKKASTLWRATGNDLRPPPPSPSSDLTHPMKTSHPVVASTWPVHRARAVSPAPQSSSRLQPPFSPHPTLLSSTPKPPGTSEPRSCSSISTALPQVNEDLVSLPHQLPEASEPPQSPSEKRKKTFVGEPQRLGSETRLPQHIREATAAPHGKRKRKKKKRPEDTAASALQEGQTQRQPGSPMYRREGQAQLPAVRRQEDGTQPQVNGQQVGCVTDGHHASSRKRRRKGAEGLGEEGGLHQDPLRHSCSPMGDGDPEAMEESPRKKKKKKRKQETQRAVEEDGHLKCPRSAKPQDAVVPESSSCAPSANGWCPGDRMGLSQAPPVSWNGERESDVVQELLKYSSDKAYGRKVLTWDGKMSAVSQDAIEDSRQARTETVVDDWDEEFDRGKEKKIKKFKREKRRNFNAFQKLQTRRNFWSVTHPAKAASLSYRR
Procedure, shortened: as §1

USP38 = biological target: T2, USP38 (UniProt Q8NB14)
T2 sequence (whole entry): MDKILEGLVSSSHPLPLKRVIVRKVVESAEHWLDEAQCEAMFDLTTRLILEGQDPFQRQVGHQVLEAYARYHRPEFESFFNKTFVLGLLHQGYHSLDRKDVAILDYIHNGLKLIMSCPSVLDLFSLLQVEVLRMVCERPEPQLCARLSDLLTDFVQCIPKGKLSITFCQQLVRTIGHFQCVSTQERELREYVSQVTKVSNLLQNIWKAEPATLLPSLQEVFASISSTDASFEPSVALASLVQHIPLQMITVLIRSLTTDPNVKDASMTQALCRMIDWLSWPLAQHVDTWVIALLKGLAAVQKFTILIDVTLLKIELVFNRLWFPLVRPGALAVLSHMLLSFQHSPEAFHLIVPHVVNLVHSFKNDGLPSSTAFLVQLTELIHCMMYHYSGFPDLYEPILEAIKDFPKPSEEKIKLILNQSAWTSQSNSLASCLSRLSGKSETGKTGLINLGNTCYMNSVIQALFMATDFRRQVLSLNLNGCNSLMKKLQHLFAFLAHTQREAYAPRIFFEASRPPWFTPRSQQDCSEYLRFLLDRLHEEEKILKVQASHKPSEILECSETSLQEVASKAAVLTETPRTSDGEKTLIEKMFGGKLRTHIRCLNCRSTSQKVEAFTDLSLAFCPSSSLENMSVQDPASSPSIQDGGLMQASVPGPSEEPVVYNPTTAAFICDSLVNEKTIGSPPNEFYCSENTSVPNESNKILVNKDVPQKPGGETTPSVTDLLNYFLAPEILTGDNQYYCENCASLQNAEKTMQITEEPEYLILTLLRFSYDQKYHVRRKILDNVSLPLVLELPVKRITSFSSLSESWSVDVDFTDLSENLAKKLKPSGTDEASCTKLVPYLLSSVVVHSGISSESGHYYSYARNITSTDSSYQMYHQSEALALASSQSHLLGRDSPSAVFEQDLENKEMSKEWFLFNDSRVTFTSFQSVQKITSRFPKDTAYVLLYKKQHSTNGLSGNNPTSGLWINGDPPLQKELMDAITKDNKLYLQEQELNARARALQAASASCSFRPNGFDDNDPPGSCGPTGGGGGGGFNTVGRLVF
Procedure, shortened: as §1

USP39 = biological target: T3, USP39 (UniProt Q53GS9)
T3 sequence (whole entry): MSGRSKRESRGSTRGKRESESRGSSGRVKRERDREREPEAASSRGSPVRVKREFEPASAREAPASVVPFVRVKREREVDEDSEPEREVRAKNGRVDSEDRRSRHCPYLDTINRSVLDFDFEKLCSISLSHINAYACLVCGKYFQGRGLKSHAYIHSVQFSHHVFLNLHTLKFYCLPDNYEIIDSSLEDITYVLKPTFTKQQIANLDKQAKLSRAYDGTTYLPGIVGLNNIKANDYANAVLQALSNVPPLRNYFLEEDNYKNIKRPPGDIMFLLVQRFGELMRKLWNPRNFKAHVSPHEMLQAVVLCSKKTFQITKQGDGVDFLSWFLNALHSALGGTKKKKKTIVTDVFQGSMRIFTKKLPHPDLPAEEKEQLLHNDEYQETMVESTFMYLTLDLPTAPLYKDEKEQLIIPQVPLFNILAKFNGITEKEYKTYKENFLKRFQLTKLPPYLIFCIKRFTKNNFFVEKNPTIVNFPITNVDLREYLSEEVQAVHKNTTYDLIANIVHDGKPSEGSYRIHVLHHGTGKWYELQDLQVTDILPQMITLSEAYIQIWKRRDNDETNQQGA
Procedure, shortened: as §1

USP4 = biological target: T4, USP4 (UniProt Q13107)
T4 sequence (whole entry): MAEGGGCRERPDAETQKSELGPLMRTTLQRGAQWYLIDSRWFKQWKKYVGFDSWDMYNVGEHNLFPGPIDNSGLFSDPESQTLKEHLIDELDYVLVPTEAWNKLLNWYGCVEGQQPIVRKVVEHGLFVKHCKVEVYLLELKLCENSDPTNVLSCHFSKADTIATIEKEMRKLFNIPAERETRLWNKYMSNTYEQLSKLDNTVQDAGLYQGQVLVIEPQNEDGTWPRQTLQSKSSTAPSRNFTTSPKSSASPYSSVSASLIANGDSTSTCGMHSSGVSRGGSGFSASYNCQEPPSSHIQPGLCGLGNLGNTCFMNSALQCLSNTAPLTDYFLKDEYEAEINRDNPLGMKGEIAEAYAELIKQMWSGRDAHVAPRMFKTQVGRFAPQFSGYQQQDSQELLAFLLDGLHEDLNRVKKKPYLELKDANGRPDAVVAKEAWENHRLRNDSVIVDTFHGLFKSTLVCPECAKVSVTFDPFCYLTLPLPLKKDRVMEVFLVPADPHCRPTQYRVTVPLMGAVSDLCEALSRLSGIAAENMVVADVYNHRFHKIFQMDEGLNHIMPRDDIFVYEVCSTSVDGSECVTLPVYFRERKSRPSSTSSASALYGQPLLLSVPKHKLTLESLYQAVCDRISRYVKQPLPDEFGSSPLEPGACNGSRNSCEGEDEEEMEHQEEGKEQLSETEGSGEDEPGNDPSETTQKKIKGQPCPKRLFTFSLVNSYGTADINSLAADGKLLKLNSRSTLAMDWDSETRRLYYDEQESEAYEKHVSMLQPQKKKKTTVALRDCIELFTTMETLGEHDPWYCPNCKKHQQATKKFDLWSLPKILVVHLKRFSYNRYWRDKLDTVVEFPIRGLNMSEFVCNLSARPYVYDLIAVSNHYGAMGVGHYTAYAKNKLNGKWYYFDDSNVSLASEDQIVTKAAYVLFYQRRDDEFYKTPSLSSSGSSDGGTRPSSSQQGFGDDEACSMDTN
Procedure, shortened: as §1

Measured: log2 ratio of Biotin-Ahx-Ub-VS probe labelling

USP34, sequence (Q70CQ2 whole entry, the tested form may be a part): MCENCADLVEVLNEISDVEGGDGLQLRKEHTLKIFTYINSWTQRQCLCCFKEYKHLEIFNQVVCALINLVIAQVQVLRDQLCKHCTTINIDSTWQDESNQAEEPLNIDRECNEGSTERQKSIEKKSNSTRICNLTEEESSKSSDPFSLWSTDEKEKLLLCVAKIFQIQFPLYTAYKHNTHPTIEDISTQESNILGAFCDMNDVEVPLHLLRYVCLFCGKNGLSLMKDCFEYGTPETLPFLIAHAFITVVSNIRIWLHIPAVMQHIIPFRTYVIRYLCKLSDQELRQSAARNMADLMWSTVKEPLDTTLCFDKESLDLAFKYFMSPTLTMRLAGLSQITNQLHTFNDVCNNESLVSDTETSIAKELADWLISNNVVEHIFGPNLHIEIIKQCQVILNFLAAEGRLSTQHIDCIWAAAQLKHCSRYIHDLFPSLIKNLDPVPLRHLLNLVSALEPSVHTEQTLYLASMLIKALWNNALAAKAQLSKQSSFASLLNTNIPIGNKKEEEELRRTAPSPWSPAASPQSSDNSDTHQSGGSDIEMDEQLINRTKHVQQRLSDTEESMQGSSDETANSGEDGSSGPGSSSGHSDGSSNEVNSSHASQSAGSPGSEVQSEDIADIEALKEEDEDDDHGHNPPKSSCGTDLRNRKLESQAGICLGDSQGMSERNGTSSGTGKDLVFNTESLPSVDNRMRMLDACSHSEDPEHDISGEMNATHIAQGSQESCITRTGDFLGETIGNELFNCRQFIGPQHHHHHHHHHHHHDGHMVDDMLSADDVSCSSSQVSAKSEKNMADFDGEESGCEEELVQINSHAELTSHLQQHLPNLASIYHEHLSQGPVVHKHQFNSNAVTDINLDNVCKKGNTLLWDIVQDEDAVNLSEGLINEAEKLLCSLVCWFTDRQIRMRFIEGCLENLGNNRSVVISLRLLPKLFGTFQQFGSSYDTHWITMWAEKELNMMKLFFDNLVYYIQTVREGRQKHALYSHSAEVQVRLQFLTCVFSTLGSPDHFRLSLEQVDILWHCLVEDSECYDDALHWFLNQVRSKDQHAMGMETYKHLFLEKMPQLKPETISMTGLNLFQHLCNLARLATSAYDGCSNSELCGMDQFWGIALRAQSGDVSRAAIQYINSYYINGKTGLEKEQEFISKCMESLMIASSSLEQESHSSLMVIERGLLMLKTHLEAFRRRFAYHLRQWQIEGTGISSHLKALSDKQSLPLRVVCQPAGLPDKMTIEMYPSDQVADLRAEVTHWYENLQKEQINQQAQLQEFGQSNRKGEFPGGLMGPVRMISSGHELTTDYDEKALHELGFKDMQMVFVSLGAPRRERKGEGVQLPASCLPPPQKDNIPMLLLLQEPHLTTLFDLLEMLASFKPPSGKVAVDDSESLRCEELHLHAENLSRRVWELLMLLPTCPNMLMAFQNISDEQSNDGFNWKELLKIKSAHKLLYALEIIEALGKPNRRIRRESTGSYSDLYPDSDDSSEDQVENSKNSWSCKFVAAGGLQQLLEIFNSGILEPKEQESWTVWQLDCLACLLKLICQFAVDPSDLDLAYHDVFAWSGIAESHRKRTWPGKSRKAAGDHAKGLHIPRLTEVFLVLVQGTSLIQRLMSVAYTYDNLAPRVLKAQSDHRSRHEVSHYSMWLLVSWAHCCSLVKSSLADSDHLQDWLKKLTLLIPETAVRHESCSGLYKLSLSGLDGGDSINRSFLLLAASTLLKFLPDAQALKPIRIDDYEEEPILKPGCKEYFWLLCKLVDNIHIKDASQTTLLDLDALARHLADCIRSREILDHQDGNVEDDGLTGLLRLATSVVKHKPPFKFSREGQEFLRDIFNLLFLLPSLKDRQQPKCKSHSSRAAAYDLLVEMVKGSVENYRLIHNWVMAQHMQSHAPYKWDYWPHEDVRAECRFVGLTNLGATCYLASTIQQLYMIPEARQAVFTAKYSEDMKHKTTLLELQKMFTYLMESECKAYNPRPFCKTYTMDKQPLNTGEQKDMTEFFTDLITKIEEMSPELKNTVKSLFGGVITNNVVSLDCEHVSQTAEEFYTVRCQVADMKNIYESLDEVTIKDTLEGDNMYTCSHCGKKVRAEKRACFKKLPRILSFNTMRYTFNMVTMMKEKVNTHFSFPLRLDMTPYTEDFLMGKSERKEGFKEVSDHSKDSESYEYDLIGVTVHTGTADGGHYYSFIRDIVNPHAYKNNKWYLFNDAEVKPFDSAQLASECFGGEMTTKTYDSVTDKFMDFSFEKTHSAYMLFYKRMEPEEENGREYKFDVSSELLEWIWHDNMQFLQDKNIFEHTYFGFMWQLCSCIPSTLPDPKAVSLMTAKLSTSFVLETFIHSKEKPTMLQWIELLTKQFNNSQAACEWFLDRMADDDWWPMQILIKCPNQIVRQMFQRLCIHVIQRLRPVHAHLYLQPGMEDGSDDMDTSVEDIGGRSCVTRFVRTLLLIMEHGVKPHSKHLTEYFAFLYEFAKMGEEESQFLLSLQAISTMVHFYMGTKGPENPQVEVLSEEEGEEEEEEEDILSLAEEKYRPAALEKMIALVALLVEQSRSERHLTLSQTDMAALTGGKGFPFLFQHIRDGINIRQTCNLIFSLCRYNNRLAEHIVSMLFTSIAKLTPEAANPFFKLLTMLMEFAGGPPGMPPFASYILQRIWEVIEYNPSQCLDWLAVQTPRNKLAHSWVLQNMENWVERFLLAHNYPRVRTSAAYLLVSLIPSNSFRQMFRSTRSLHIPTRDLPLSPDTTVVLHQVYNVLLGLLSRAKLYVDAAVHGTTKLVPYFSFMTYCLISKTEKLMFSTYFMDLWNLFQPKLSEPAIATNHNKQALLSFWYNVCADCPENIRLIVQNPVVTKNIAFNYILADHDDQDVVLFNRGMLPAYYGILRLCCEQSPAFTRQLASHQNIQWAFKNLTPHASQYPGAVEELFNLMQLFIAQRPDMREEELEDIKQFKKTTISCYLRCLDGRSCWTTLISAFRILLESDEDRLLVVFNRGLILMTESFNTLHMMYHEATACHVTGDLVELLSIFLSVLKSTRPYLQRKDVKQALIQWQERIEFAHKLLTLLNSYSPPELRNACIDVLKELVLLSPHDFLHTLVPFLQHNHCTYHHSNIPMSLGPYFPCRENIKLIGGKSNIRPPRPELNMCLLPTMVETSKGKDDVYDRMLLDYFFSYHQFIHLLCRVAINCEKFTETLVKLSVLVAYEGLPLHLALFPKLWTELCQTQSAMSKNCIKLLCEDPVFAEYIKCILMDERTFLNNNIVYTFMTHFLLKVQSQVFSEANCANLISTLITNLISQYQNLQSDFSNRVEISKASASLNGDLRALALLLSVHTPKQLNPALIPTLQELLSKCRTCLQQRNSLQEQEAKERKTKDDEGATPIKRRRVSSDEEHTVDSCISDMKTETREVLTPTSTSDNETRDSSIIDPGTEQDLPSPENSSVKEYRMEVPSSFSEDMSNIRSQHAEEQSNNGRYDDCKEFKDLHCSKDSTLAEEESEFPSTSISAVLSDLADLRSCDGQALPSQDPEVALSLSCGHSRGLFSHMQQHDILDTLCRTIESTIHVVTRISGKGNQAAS

Cl.O=C(CCl)NC1(c2ncccn2)CCC1
inactive: USP34 0.0452 | USP36 0.109 | USP38 0.0726 | USP39 0.133 | USP4 0.0299
